Legend:
[1] = molecular target: BDNF/NT-3 growth factors receptor (Homo sapiens) (UniProt Q16620); settings: at 10 µM
[2] = molecular target: T1, Tyrosine-protein kinase TXK (Homo sapiens) (UniProt P42681); settings: at 1 µM
T1 sequence (whole entry): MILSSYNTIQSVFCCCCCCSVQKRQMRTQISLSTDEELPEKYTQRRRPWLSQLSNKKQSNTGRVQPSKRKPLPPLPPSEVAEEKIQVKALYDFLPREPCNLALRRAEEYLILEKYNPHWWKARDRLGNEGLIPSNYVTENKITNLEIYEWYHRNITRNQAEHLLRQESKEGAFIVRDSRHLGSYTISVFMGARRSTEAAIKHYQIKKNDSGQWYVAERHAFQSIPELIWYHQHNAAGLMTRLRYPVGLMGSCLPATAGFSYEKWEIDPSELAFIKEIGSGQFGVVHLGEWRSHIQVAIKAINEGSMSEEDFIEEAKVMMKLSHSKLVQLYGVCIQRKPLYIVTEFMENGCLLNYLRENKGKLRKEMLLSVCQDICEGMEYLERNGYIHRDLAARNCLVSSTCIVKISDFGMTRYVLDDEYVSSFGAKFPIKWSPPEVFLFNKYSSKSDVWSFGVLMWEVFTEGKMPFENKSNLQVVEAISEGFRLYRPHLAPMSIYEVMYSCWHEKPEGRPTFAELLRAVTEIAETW

[3] = molecular target: T1, Tyrosine-protein kinase TXK (Homo sapiens); settings: at 10 µM
[4] = molecular target: T2, Serine/threonine-protein kinase ULK2 (Homo sapiens) (UniProt Q8IYT8); settings: at 1 µM
T2 sequence (whole entry): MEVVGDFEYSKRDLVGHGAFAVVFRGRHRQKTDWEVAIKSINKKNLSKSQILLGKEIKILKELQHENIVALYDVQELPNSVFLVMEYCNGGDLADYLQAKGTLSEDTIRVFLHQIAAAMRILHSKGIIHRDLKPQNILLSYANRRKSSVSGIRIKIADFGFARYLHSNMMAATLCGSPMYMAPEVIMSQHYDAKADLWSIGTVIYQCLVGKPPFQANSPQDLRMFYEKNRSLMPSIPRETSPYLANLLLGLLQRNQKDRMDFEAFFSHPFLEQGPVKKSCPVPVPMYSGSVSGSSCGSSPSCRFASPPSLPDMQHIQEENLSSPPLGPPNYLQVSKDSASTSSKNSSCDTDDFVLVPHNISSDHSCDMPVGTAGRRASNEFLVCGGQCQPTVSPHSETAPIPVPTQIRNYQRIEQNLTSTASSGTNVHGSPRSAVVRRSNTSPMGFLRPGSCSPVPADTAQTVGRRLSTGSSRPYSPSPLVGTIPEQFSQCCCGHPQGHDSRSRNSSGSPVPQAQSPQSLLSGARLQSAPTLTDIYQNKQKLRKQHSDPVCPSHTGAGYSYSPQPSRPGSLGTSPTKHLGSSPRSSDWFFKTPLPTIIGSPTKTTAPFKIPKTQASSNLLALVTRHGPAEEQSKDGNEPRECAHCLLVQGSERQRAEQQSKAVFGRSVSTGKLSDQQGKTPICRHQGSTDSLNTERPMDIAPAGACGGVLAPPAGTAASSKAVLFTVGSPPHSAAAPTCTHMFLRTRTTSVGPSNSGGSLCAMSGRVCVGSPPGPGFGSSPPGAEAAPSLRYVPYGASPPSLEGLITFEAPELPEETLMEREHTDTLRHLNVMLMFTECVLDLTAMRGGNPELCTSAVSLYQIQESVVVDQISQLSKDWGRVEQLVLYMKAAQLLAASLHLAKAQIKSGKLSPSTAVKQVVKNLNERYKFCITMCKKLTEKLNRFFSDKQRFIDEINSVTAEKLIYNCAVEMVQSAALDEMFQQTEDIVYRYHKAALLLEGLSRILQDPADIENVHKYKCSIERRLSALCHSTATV

[5] = molecular target: T2, Serine/threonine-protein kinase ULK2 (Homo sapiens); settings: at 10 µM
[6] = molecular target: T3, Serine/threonine-protein kinase ULK3 (Homo sapiens) (UniProt Q6PHR2); settings: at 1 µM
T3 sequence (whole entry): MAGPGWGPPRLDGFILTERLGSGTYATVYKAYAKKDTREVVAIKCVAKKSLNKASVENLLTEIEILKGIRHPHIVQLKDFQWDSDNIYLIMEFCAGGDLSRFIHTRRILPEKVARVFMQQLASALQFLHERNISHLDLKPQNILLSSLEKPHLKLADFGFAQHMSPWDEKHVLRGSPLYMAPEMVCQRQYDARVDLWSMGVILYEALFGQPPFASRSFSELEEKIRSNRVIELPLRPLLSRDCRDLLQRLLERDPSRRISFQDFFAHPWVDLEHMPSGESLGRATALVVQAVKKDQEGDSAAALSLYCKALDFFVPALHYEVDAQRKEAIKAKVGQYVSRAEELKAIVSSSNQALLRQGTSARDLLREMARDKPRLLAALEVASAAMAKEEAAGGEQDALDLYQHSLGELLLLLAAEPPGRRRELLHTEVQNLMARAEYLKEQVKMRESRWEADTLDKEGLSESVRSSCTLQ

[7] = molecular target: T3, Serine/threonine-protein kinase ULK3 (Homo sapiens); settings: at 10 µM
[8] = molecular target: Serine/threonine-protein kinase VRK2 (Homo sapiens) (UniProt Q86Y07); settings: at 1 µM
[9] = molecular target: Serine/threonine-protein kinase VRK2 (Homo sapiens) (UniProt Q86Y07); settings: at 10 µM
[10] = molecular target: Serine/threonine-protein kinase WNK2 (Homo sapiens) (UniProt Q9Y3S1); settings: at 1 µM
[11] = molecular target: Serine/threonine-protein kinase WNK2 (Homo sapiens) (UniProt Q9Y3S1); settings: at 10 µM
[12] = molecular target: Serine/threonine-protein kinase WNK3 (Homo sapiens) (UniProt Q9BYP7); settings: at 1 µM
[13] = molecular target: Serine/threonine-protein kinase WNK3 (Homo sapiens) (UniProt Q9BYP7); settings: at 10 µM
[14] = molecular target: Tyrosine-protein kinase Yes (Homo sapiens) (UniProt P07947); settings: at 1 µM
[15] = molecular target: Tyrosine-protein kinase Yes (Homo sapiens) (UniProt P07947); settings: at 10 µM
[16] = molecular target: T4, Tyrosine-protein kinase ZAP-70 (Homo sapiens) (UniProt P43403); settings: at 1 µM
T4 sequence (whole entry): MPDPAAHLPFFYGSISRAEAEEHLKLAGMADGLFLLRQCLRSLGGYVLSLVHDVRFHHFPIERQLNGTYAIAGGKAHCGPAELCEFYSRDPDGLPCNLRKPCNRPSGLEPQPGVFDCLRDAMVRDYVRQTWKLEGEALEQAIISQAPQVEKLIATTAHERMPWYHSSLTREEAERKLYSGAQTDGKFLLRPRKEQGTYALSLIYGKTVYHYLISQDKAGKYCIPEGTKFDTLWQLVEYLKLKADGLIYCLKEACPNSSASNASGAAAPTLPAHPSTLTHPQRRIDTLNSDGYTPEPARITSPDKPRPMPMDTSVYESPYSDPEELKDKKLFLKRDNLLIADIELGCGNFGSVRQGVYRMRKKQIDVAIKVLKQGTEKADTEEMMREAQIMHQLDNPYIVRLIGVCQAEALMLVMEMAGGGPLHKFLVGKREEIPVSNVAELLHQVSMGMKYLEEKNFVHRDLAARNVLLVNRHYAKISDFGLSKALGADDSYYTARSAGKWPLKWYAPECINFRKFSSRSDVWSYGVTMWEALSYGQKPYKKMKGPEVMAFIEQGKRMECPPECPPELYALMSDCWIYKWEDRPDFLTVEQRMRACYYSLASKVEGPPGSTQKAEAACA

[17] = molecular target: Death-associated protein kinase 3 (Homo sapiens) (UniProt O43293); settings: at 1 µM
[18] = molecular target: Death-associated protein kinase 3 (Homo sapiens) (UniProt O43293); settings: at 10 µM
[19] = molecular target: RAF proto-oncogene serine/threonine-protein kinase (Homo sapiens) (UniProt P04049); settings: at 1 µM
[20] = molecular target: RAF proto-oncogene serine/threonine-protein kinase (Homo sapiens) (UniProt P04049); settings: at 10 µM

Chain of Serine/threonine-protein kinase WNK3 (Homo sapiens) (Q9BYP7 whole entry): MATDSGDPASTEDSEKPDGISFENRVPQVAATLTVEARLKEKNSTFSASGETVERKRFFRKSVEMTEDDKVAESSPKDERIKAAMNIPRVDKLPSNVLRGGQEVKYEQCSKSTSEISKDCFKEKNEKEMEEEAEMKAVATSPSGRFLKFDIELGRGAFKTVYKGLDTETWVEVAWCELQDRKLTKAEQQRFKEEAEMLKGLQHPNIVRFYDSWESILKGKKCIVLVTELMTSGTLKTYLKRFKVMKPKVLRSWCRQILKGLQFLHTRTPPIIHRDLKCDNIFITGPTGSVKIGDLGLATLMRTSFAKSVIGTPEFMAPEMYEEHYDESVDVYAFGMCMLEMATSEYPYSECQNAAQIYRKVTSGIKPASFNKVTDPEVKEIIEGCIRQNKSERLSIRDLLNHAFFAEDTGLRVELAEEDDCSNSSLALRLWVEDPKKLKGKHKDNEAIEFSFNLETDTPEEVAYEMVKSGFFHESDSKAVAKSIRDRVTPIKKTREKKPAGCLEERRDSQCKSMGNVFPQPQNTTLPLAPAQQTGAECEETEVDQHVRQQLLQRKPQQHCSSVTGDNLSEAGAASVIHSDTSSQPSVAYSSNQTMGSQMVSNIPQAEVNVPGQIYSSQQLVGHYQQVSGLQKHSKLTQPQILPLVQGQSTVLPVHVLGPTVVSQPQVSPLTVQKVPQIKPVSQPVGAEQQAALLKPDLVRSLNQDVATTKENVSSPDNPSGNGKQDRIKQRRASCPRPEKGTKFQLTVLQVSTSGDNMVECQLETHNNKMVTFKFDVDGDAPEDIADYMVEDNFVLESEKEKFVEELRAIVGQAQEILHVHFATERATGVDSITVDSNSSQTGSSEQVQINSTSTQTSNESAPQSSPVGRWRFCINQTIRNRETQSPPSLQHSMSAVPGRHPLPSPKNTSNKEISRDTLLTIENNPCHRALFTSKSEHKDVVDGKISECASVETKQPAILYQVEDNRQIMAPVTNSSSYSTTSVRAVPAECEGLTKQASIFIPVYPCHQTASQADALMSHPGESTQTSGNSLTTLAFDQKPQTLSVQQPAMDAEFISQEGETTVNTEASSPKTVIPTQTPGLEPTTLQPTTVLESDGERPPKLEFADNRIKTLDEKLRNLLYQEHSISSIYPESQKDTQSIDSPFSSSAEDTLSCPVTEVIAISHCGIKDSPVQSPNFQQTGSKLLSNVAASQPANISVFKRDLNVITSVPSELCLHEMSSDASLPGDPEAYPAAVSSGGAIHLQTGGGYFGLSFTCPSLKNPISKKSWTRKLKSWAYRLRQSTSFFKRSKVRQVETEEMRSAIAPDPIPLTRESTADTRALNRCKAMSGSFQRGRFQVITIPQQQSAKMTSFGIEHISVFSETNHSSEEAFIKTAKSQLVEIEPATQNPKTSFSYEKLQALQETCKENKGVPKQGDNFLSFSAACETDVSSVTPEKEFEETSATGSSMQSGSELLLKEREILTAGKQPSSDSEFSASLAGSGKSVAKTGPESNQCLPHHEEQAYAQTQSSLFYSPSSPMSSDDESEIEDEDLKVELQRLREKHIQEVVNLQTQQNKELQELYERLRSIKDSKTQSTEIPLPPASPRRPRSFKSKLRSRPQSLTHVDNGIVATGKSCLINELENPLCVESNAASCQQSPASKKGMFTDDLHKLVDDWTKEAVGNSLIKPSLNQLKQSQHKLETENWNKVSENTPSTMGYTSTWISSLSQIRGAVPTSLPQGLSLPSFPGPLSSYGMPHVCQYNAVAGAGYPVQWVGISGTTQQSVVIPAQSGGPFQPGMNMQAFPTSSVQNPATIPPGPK
Chain of BDNF/NT-3 growth factors receptor (Homo sapiens) (Q16620 32-822 limits assumed): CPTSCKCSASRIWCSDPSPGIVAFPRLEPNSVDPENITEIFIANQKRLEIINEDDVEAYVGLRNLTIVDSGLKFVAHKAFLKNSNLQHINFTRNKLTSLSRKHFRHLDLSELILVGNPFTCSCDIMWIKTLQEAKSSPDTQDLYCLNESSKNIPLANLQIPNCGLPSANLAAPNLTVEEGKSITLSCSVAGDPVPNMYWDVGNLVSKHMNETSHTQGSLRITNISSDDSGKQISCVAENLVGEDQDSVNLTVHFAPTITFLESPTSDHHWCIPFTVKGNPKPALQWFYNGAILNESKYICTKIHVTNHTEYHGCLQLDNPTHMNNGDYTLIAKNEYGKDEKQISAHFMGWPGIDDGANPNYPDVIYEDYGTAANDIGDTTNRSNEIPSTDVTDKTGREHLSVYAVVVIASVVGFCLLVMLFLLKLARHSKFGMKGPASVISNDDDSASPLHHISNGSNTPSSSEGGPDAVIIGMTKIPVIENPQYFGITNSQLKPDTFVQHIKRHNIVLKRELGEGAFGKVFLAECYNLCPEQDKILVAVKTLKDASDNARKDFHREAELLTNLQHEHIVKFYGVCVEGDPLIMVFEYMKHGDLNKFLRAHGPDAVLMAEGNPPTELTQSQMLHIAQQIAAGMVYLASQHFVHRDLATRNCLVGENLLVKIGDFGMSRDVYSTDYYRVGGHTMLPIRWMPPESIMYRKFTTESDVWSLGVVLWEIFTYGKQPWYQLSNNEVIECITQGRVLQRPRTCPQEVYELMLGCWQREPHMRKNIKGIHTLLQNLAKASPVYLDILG
Chain of Tyrosine-protein kinase Yes (Homo sapiens) (P07947 2-543 limits assumed): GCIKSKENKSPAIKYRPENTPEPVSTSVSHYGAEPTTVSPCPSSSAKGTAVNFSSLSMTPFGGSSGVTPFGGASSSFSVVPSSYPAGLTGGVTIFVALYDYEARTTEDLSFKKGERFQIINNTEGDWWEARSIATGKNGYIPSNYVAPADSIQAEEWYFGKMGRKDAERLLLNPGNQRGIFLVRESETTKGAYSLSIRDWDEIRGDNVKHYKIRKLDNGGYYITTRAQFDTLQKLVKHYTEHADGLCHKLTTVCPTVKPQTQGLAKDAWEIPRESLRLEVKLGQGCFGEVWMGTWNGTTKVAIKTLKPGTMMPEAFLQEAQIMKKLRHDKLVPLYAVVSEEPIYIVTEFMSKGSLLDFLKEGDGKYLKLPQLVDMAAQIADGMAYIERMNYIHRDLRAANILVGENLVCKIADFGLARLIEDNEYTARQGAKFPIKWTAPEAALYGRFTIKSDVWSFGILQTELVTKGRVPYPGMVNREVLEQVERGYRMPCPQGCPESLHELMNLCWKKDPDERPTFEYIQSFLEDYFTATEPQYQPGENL
Chain of Serine/threonine-protein kinase VRK2 (Homo sapiens) (Q86Y07 whole entry): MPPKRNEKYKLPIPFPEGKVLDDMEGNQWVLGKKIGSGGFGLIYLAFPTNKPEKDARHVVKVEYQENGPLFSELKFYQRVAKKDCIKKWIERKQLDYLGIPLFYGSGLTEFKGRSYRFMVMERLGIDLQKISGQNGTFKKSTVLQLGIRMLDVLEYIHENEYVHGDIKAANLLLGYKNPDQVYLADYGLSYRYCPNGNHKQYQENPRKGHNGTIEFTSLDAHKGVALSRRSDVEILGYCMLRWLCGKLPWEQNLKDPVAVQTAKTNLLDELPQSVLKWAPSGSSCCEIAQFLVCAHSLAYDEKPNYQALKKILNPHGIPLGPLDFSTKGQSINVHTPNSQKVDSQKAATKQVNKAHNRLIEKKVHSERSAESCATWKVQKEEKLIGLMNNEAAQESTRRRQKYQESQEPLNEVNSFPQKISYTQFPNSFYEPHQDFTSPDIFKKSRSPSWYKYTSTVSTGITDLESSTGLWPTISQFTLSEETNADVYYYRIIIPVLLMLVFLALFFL
Chain of RAF proto-oncogene serine/threonine-protein kinase (Homo sapiens) (P04049 whole entry): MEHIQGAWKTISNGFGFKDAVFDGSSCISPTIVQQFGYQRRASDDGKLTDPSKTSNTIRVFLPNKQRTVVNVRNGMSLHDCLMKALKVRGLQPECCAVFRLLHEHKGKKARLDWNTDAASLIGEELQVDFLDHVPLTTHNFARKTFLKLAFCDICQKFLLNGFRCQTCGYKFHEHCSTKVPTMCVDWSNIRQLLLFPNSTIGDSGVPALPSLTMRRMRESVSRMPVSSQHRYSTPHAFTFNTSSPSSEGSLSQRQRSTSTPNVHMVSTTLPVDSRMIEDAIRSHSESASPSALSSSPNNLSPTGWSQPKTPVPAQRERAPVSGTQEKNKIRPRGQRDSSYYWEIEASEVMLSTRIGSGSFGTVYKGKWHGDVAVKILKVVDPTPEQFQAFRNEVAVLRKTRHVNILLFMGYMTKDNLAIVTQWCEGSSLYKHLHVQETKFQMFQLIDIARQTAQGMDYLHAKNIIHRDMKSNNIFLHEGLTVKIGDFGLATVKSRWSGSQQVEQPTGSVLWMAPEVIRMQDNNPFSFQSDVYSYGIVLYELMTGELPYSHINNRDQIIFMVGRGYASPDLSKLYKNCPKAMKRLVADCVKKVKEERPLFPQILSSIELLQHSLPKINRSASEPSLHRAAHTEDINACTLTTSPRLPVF
Chain of Death-associated protein kinase 3 (Homo sapiens) (O43293 whole entry, looked up): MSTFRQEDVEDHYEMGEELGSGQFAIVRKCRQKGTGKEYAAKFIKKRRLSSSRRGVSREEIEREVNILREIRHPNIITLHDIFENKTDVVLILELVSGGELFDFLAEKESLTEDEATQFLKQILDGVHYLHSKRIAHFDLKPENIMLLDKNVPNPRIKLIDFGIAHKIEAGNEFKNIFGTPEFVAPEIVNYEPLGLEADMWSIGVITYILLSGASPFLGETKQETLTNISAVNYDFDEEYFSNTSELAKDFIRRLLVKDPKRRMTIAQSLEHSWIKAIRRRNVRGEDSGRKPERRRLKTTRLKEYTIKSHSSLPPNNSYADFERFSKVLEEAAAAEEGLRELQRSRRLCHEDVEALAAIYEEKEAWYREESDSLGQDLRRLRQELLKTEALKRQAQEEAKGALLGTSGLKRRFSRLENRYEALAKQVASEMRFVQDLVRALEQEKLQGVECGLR

SMILES: Oc1c2ccccc2c2c3c(cccc13)N=N2
- residual activity [1]: 5%
- residual activity [2]: 58%
- residual activity [3]: 23%
- residual activity [4]: 90%
- residual activity [5]: 45%
- residual activity [6]: 73%
- residual activity [7]: 43%
- residual activity [8]: 78% (inactive)
- residual activity [9]: 36%
- residual activity [10]: 79% (inactive)
- residual activity [11]: 77%
- residual activity [12]: 87% (inactive)
- residual activity [13]: 77%
- residual activity [14]: 98%
- residual activity [15]: 51%
- residual activity [16]: 94%
- residual activity [17]: 87%
- residual activity [18]: 45%
- residual activity [19]: 69%
- residual activity [20]: 61%

SMILES: N#C/C(=C(\N)Sc1ccc(N)cc1)c1ccccc1C(F)(F)F
- residual activity [1]: 72%
- residual activity [2]: 74%
- residual activity [3]: 86%
- residual activity [4]: 119%
- residual activity [5]: 107%
- residual activity [6]: 95%
- residual activity [7]: 94%
- residual activity [8]: 101% (inactive)
- residual activity [9]: 95%
- residual activity [10]: 101% (inactive)
- residual activity [11]: 89%
- residual activity [12]: 93% (inactive)
- residual activity [13]: 89%
- residual activity [14]: 107%
- residual activity [15]: 101%
- residual activity [16]: 100%
- residual activity [17]: 89%
- residual activity [18]: 100%
- residual activity [19]: 76%
- residual activity [20]: 66%

SMILES: Cn1cc(/C=C2\C(=O)Nc3ccc(S(N)(=O)=O)cc32)c2ccccc21
- residual activity [1]: -12%
- residual activity [2]: 75%
- residual activity [3]: 47%
- residual activity [4]: 43%
- residual activity [5]: 24%
- residual activity [6]: 19%
- residual activity [7]: 4%
- residual activity [8]: 114% (inactive)
- residual activity [9]: 93%
- residual activity [10]: 111% (inactive)
- residual activity [11]: 85%
- residual activity [12]: 97% (inactive)
- residual activity [13]: 75%
- residual activity [14]: 8%
- residual activity [15]: 2%
- residual activity [16]: 107%
- residual activity [17]: 106%
- residual activity [18]: 90%
- residual activity [19]: 91%
- residual activity [20]: 100%
